Experimental findings from PubChem BioAssay AID1259399 (Fisher Drug Discovery Resource Center, 2018) are described below.

As a reminder, the inhibition is the change of the read-out against control, counted positive when it falls.

The structures appear in SMILES notation. The campaign covered roughly 160,000 compounds. About 240 (0.15%) were called active. What follows is part of a selection rich in actives, with near analogues and random picks from the rest. A number with no mark means an inactive call. Rule as the data show it: active = inhibition above about 40%; inactive = the rest.

The target of this assay is Cyclic GMP-AMP synthase (Mus musculus) (UniProt Q8C6L5). The experiment in a line: inhibition of Mus musculus cGAS, primary biochemical chemiluminescence screen (AID 1259399).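 Also: 0% = negative control wells and 100% = reference inhibitor with no enzyme activity.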 The conditions noted are these: recombinant cGAS, Kinase-Glo ATP depletion luminescence; at 12.5 µM; active compounds read high. In general terms: In Kinase-Glo more light means more ATP remaining.
Chain of Cyclic GMP-AMP synthase (Mus musculus) (Q8C6L5 whole entry, looked up): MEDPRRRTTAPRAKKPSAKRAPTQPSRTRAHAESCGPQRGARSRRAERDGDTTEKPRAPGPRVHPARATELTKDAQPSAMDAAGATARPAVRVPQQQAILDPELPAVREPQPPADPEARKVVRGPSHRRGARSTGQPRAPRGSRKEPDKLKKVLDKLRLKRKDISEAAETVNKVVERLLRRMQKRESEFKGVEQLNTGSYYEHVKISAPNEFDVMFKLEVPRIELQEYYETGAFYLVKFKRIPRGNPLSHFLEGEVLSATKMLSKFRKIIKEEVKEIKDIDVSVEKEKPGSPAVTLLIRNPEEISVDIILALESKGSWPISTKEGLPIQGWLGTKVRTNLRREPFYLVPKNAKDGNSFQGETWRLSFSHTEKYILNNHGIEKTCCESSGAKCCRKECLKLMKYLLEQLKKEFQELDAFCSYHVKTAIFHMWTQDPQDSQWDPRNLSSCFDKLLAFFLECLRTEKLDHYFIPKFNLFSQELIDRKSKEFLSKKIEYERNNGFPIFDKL
In the case of `CCCS(=O)(=O)N1CCCC(C(=O)NC(C)CC)C1` (centres undefined), the inhibition is -2.19%.
For `CC(O)CNC(c1nc(-c2ccc(Br)cc2)no1)C(C)C` (centres undefined), the inhibition was -3.51%.
In the case of `N#CC1C(=N)SC(=N)C(C#N)C1c1ccco1` (centres undefined), the inhibition was 36.2%.
With `CC(C)(C)n1nc2c(c1NC(=O)c1ccc3c(c1)OCO3)CSC2`, the inhibition is -7.2%.
With `CN(C)CCNC(=O)c1nn(-c2cccc(C(F)(F)F)c2)c(=O)n(Cc2ccccc2F)c1=O`, the inhibition is 1.41%.
Take `COc1ccc(CCN(Cc2ccc(C)o2)C(=O)CN(CCN2CCCC2)C(=O)c2ccccc2C)cc1OC`: the inhibition is -4.1%.
Turning to `O=C(O)CN1C(=O)/C(=C\c2ccc(F)c(Br)c2)SC1=S`, the inhibition is 49.9% (active).
Consider `Cc1ccc(C)c(N2CCN(C(=O)c3cccc(F)c3)C(C)C2=O)c1` (centres undefined), for which the inhibition is -1.42%.
Then `O=C(CCN1C(=O)COc2ccccc21)N1CCC2(CCCO2)CC1`, with -9.44%.
For `CC(C)c1nnsc1C(=O)N1CCC2(CC1)C(=O)NCCN2C`, the inhibition is -8.76%.
On to `CCc1nc2c(OCCOc3ccc(F)cc3)cccn2c1N(C)C(C)=O`, for which the inhibition is -2.77%.
Consider `COc1cc([N+](=O)[O-])ccc1NC(=O)C(C)Nc1ccc2nc(C)sc2c1` (centres undefined), for which the inhibition is -7.43%.
As to `COc1cccc(-c2cc(-c3ccc(C(=O)NCCc4ccc(OC)c(OC)c4)cc3)[nH]n2)c1`, the inhibition is -4.79%.
In the case of `Cc1ccc(C)c(NC(=O)Cn2nc3c(=O)n(-c4ccc(Br)cc4)ccn3c2=O)c1`, the inhibition is -5.88%.
In the case of `CC1c2cccn2CCN1Cc1ccc(C#N)cc1F` (centres undefined), the inhibition was -13.4%.
Take `C=CC[C@@H]1CC=C[C@@H](C)N1Cc1nc(-c2ccc(C)o2)oc1C`: the inhibition is 0.508%.
As to `CC(=O)N(CCN(C)C)c1nc2cc3c(cc2s1)OCO3`, the inhibition was 1.62%.
As to `CC1=C(C(=O)OCC(C)C)C23C(=O)c4ccccc4C2(OC(=N)C3C#N)O1` (centres undefined), the inhibition is -3.99%.
On to `Cn1c(=O)n(Cc2ccc(Cl)cc2)c(=O)c2c1nc1oc(C(C)(C)C)cn12`, for which the inhibition was -8.53%.
For the compound `CCN1CCN(C(=O)c2ccc(CSc3nnc(-c4cccs4)n3CC)cc2)CC1`, the inhibition is -5.22%.
For the compound `CCCCn1nnnc1CSc1nc(C)c(C)c(C)c1C#N`, the inhibition is 0.584%.
For `O=c1n(Cc2noc(-c3ccoc3)n2)nnn1-c1cccs1`, the inhibition was -17.5%.
Take `CCc1ccc(NC(=O)CSc2nccn3nc(-c4ccc(C)cc4)cc23)cc1`: the inhibition was -6.93%.
For the compound `O=C(c1ccc(F)cc1F)N1CCC(c2nc(-c3ccc4c(c3)OCO4)no2)CC1`, the inhibition was -1.48%.
The figure for `Cc1oc(-c2ccc(C(F)(F)F)cc2)nc1CN(C)CC1COc2ccccc2O1` (centres undefined) is -4.73%; for `CCOC(=O)c1ccccc1NC(=O)CSc1nnc(C)c2cnn(-c3ccccc3OC)c12` it is -1.28%; for `CCc1nc2c(OCC(N)=O)cccn2c1N(C)C(=O)c1ccc(OC)cc1` it is -2.96%.
With `Cc1ccc2nc(-c3ccccc3F)c(NC(C)(C)CC(C)(C)C)n2c1`, the inhibition is -1.73%.
For `COCCCN(CC(=O)N1CCc2sccc2C1COc1ccc(Cl)c(C)c1)C(=O)c1cccc(OC)c1` (centres undefined), the inhibition was -4.66%.
Turning to `CCOC(=O)C1=C(O)/C(=C\c2cc(O)cc(O)c2)SC1=Nc1cccc(C(F)(F)F)c1`, the inhibition is -2.35%.
Regarding `CCn1cc(-c2cc(NCc3ccccn3)nc3[nH]ccc23)c(C)n1`, the inhibition was -9.58%.
For the compound `COc1ccccc1C(=O)N1CCC(n2c(=O)oc3ccc(Cl)cc32)CC1`, the inhibition is -5.6%.
For the compound `Cc1ccccc1N(CCCN1C(=O)c2cccc3cccc(c23)C1=O)C(=O)c1ccc([N+](=O)[O-])cc1`, the inhibition was 2.98%.
Turning to `Cc1ccc(OC2(C(=O)N(C)Cc3cc(C4CC4)n[nH]3)CCNCC2)cc1`, the inhibition is -3.33%.
As to `CCOc1ccc(/C=C2/SC(=S)N(CC(=O)O)C2=O)cc1`, the inhibition is -7.17%.
On to `CCCC(=O)Nc1ccc(NC(=O)c2cc(C(C)C)[nH]n2)cc1OC`, for which the inhibition is -8.07%.
`O=C(N1CCC(n2cnc3ccccc32)CC1)C1(c2ccccc2)CC1`: the inhibition was -5.7%.
With `CCOC(=O)c1c(NC(=O)c2cccc3c2-c2ccccc2C3=O)c(-c2ccc(OC)c(OC)c2)cn1Cc1ccccc1`, the inhibition was -5.46%.
In the case of `O=C1OC(c2ccc(Cl)cc2)=NC1=Cc1ccc(N2CCOCC2)s1`, the inhibition is -5.28%.
The figure for `C=CCN(Cc1cccnc1)C(=O)C1CCCN1C(=O)C1CCCCC1` (centres undefined) is -14.1%; for `C=C(C)CN(CC)C(=O)c1ccc(-c2ccc(OC)c(OC)c2OC)s1` it is -8.29%; for `CCOc1ccc(S(=O)(=O)Nc2ccc3oc(-c4ccccc4)cc3c2)cc1` it is -4.93%.
Regarding `Cc1cc(=O)[nH]c(SCC(N)=O)c1C#N`, the inhibition is 71.9% (active).
Then `Cc1nc(N2CCOCC2)ncc1-c1cc(=O)[nH]c(N2CCc3ccccc3C2)n1`, with -6.34%; and `CCOC(=O)C1(Cc2ccc(OC)cc2)CCN(C(=O)C2CCCC2)CC1`, with -2.47%.
Turning to `CC(Nc1ccc([N+](=O)[O-])cc1S(=O)(=O)N1CCOCC1)c1ccc(F)cc1F` (centres undefined), the inhibition is -8.24%.
In the case of `COCCCN1COc2ccc3c(=O)c(Oc4ccc(OC)cc4)coc3c2C1`, the inhibition is -1.41%.
Then `O=C(NC(c1ccccc1)c1ccc(Cl)cc1)C1CC1(c1ccccc1)c1ccccc1` (centres undefined), with -5.82%; and `CCCc1cc(C(=O)NC(CC)C2CCCO2)sc1C` (centres undefined), with 3.24%.
In the case of `CC(Oc1ccccc1C(N)=O)c1ccccc1Cl` (centres undefined), the inhibition is -1.52%.
Take `COc1ccc(-n2c(SCC(=O)N3CCN(C(=O)C(c4ccccc4)c4ccccc4)C(C)C3)nnc2-c2cccc(OC)c2)cc1` (centres undefined): the inhibition was -6.69%.
The figure for `O=c1c(O)c(Br)ccc2c(Br)c(O)c(O)c(O)c12` is 71.1% (active); for `CC12OC3(CCCCC3)C(C)(OC13CCCCC3)O2` it is -2%.
As to `N#Cc1ccc(-c2ccccc2)nc1SC(C(=O)O)c1ccccc1` (centres undefined), the inhibition is -4.77%.
